Assay results from PubChem BioAssay (NCI).
The panel holds about 83,000 compounds, 20% with a hit somewhere; the sample as a whole holds those more often.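 Cell lines were cultured in 96-well plates, exposed to a single compound concentration, and assessed for percent growth 48 hours later.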 The source made the active and inactive calls. Rule for the calls: active = growth percent below 10; inactive = the rest.

Legend:
Test in all cases: NCI-60 one-dose screen, 48 h (100 = growth as untreated, 0 = no growth, -100 = all killed)
Settings in all cases: 10 µM unless noted
SK-MEL-2 melanoma = tested on: SK-MEL-2 melanoma
SN12C renal = tested on: SN12C renal
UO-31 renal = tested on: UO-31 renal
TK-10 renal = tested on: TK-10 renal
ACHN renal = tested on: ACHN renal
CAKI-1 renal = tested on: CAKI-1 renal
A498 renal = tested on: A498 renal
CCRF-CEM leukemia = tested on: CCRF-CEM leukemia
MOLT-4 leukemia = tested on: MOLT-4 leukemia
SR leukemia = tested on: SR leukemia
RPMI-8226 leukemia = tested on: RPMI-8226 leukemia
OVCAR-8 ovarian = tested on: OVCAR-8 ovarian
OVCAR-5 ovarian = tested on: OVCAR-5 ovarian
OVCAR-4 ovarian = tested on: OVCAR-4 ovarian
SK-OV-3 ovarian = tested on: SK-OV-3 ovarian
IGROV1 ovarian = tested on: IGROV1 ovarian
OVCAR-3 ovarian = tested on: OVCAR-3 ovarian
HS 578T breast = tested on: HS 578T breast
NCI/ADR-RES ovarian = tested on: NCI/ADR-RES ovarian

Measured: growth

Cc1csc(NC(c2ccc(Br)cc2)c2c(C)nc3ccccn23)n1 (stereo unspecified)
inactive: SK-MEL-2 melanoma 86.2% | SN12C renal 94.8% | UO-31 renal 55.9% | TK-10 renal 116% | ACHN renal 97.5% | CAKI-1 renal 80.8% | A498 renal 67.3% | CCRF-CEM leukemia 89.1% | MOLT-4 leukemia 87.1% | SR leukemia 96.6% | RPMI-8226 leukemia 74.7% | OVCAR-8 ovarian 88.6% | OVCAR-5 ovarian 88.2% | OVCAR-4 ovarian 81.5% | SK-OV-3 ovarian 85.3% | IGROV1 ovarian 86.5% | OVCAR-3 ovarian 96.7% | HS 578T breast 84.6% | NCI/ADR-RES ovarian 95.4%

CCN(CC)CCCC(C)Nc1c2ccc(Cl)cc2nc2cc(OC)c(OC)cc12 (stereo unspecified)
active: UO-31 renal -41% | TK-10 renal 2.47% | ACHN renal -76.2% | CAKI-1 renal 9.87% | MOLT-4 leukemia -8.8% | SR leukemia -14.2% | RPMI-8226 leukemia -33% | OVCAR-4 ovarian -30.7%
inactive: SK-MEL-2 melanoma 48% | SN12C renal 34.3% | A498 renal 54.6% | CCRF-CEM leukemia 15.5% | OVCAR-8 ovarian 14.1% | OVCAR-5 ovarian 50.9% | SK-OV-3 ovarian 40.5% | IGROV1 ovarian 24.3% | OVCAR-3 ovarian 34.4% | HS 578T breast 44.2% | NCI/ADR-RES ovarian 28.8%

Cc1csc(NC(c2ccccc2)c2c(C)nc3ccccn23)n1 (stereo unspecified)
inactive: SK-MEL-2 melanoma 107% | SN12C renal 99.9% | UO-31 renal 76% | TK-10 renal 111% | ACHN renal 102% | CAKI-1 renal 94.5% | A498 renal 70.9% | CCRF-CEM leukemia 101% | MOLT-4 leukemia 92.3% | SR leukemia 94.9% | RPMI-8226 leukemia 79.2% | OVCAR-8 ovarian 102% | OVCAR-5 ovarian 101% | OVCAR-4 ovarian 104% | SK-OV-3 ovarian 97.3% | IGROV1 ovarian 108% | OVCAR-3 ovarian 110% | HS 578T breast 95.5%

CCC1=CCC[C@@]2(C)CCC[C@@]3(C)CCCC(C)(C)[C@]1([O-])[O+]32
inactive: SK-MEL-2 melanoma 110% | SN12C renal 106% | UO-31 renal 100% | TK-10 renal 109% | ACHN renal 105% | CAKI-1 renal 94.7% | A498 renal 83.3% | CCRF-CEM leukemia 127% | MOLT-4 leukemia 104% | SR leukemia 112% | RPMI-8226 leukemia 97.9% | OVCAR-8 ovarian 104% | OVCAR-5 ovarian 104% | OVCAR-4 ovarian 85.1% | SK-OV-3 ovarian 107% | IGROV1 ovarian 105% | OVCAR-3 ovarian 111% | HS 578T breast 92.8% | NCI/ADR-RES ovarian 106%

COc1cccc(-c2nc3sccn3c2-c2ccnc(NCCCNS(=O)(=O)c3ccc(C(F)(F)F)cc3)c2)c1
inactive: SK-MEL-2 melanoma 65.7% | SN12C renal 47.9% | UO-31 renal 29.7% | TK-10 renal 85.5% | ACHN renal 56% | CAKI-1 renal 40.3% | A498 renal 43% | CCRF-CEM leukemia 40.4% | MOLT-4 leukemia 26.4% | SR leukemia 51.2% | RPMI-8226 leukemia 33% | OVCAR-8 ovarian 45.1% | OVCAR-5 ovarian 95.7% | OVCAR-4 ovarian 38.3% | SK-OV-3 ovarian 72.6% | IGROV1 ovarian 60.5% | OVCAR-3 ovarian 61.7% | HS 578T breast 63.1% | NCI/ADR-RES ovarian 35.5%

CN1C=CN(Cc2ccc(-c3ccccn3)nc2)[CH-]1.CN1C=CN(Cc2ccc(-c3ccccn3)nc2)[CH-]1.[Au+3]
inactive: SK-MEL-2 melanoma 46.5% | SN12C renal 41.3% | UO-31 renal 83.5% | TK-10 renal 67.4% | ACHN renal 81.7% | CAKI-1 renal 67.6% | A498 renal 42.9% | MOLT-4 leukemia 11.3% | SR leukemia 16.8% | RPMI-8226 leukemia 18.1% | OVCAR-8 ovarian 13.3% | OVCAR-5 ovarian 50.3% | SK-OV-3 ovarian 75.4% | OVCAR-3 ovarian 32.3% | HS 578T breast 79.2% | NCI/ADR-RES ovarian 101%
active: CCRF-CEM leukemia 6.2% | OVCAR-4 ovarian 6.08% | IGROV1 ovarian 3.06%

CN1CCN(Cc2ccc(NC(=O)c3nc4ccc5[nH]ncc5c4c4c3CCC4)cc2C(F)(F)F)CC1
inactive: SK-MEL-2 melanoma 104% | A498 renal 84.6% | OVCAR-4 ovarian 68.3% | SK-OV-3 ovarian 93.8% | HS 578T breast 85.9%
active: SN12C renal -82.7% | UO-31 renal -96.3% | TK-10 renal -91.2% | ACHN renal -99.6% | CAKI-1 renal -97.4% | CCRF-CEM leukemia -9.12% | MOLT-4 leukemia -38.7% | SR leukemia -31.6% | RPMI-8226 leukemia -37% | OVCAR-8 ovarian -53.8% | OVCAR-5 ovarian 3.19% | IGROV1 ovarian -80.9% | OVCAR-3 ovarian -91.3% | NCI/ADR-RES ovarian -40.8%

COc1ccc(-c2nc(-c3nc4cc(C)c(C)cc4[nH]3)cc3c2[nH]c2ccccc23)cc1
active: CCRF-CEM leukemia -7.91% | SR leukemia -43.7% | RPMI-8226 leukemia -26.3% | OVCAR-3 ovarian -4%
inactive: SK-MEL-2 melanoma 86.9% | SN12C renal 55.2% | UO-31 renal 56.3% | TK-10 renal 81.4% | ACHN renal 39.6% | CAKI-1 renal 66.2% | A498 renal 93.6% | MOLT-4 leukemia 12.7% | OVCAR-8 ovarian 36.9% | OVCAR-5 ovarian 77.6% | OVCAR-4 ovarian 60.6% | SK-OV-3 ovarian 109% | IGROV1 ovarian 66.9% | HS 578T breast 56.9% | NCI/ADR-RES ovarian 41.7%
